Experimental data: PubChem BioAssay (EPA / NIEHS)
Activity calls are given as the source filed them. How the source made its calls: active means hit-call score of the fitted dose curve at least 0.9, where 1 is the maximum; inactive means score below 0.9.

How the values were obtained:
Conditions in all cases: mRNA level, 48 h; actives raise or lower the signal
[1] = read-out: Cytochrome P450 3A4 (Homo sapiens) (UniProt P08684); test: LTEA_HepaRG_CYP3A4: Life Technologies and Expression Analysis (LTEA) Assay for CYP3A4 using HepaRG (AID 2283487)
Method in brief: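 In a human hepatic line (HepaRG), duplicate wells were treated 48 h with up to 100 uM chemical in half-log dilutions. Endpoint: CYP3A4 mRNA induction or loss relative to 0.5% DMSO vehicle, by qRT-PCR.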

[2] = read-out: DNA damage-inducible transcript 3 (DDIT3), DDIT3 (gene 1649); test: LTEA_HepaRG_DDIT3: Life Technologies and Expression Analysis (LTEA) Assay for DNA damage-inducible transcript 3 (DDIT3) using HepaRG (AID 2283488)
Method in brief: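 Changes in DDIT3 transcript, in either direction relative to 0.5% DMSO vehicle, were quantified by TaqMan qRT-PCR after 48 h chemical exposure of HepaRG cells at 8 concentrations, maximum 100 uM.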

[3] = read-out: Pro-epidermal growth factor (Homo sapiens) (UniProt P01133); test: LTEA_HepaRG_EGF: Life Technologies and Expression Analysis (LTEA) Assay for Epidermal growth factor (EGF) using HepaRG (AID 2283489)
Method in brief: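 Differentiated human HepaRG cells, plated 48 h then switched to serum-free induction medium, were exposed for 48 h to test chemicals (8-point half-log series, top 100 uM, 0.5% DMSO). EGF mRNA was quantified by qRT-PCR, normalized to ACTB, GAPDH, POLR2A.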

[4] = read-out: Early growth response protein 1 (EGR1) transcription factor, EGR1 (gene 1958); test: LTEA_HepaRG_EGR1: Life Technologies and Expression Analysis (LTEA) Assay for Early growth response protein 1 (EGR1) transcription factor using HepaRG (AID 2283490)
Method in brief: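 Differentiated HepaRG cells in serum-free induction medium exposed 48 hours, duplicate, to 8 half-log concentrations up to 100 uM in 0.5% DMSO. EGR1 mRNA measured by TaqMan qRT-PCR, normalized to ACTB, GAPDH, POLR2A; bidirectional fit versus DMSO.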

[5] = read-out: Ezrin (EZR), EZR (gene 7430); test: LTEA_HepaRG_EZR: Life Technologies and Expression Analysis (LTEA) Assay for Ezrin (EZR) using HepaRG (AID 2283491)
Method in brief: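 Gain or loss of EZR mRNA is scored relative to 0.5% DMSO in human HepaRG cultures treated 48 h with test chemicals in duplicate, eight half-log concentrations from 100 uM.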

[6] = read-out: Cytochrome P450 3A7 (Homo sapiens) (UniProt P24462); test: LTEA_HepaRG_CYP3A7: Life Technologies and Expression Analysis (LTEA) Assay for CYP3A7 using HepaRG (AID 2283492)
Method in brief: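 HepaRG cells plated 48 h, then dosed in serum-free induction medium for 48 h at 8 concentrations (top 100 uM, half-log steps, 0.5% DMSO). CYP3A7 mRNA by qRT-PCR, normalised to ACTB/GAPDH/POLR2A; bidirectional fit versus DMSO.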

CYP3A5 (gene 1577) = test: LTEA_HepaRG_CYP3A5: Life Technologies and Expression Analysis (LTEA) Assay for CYP3A5 using HepaRG (AID 2283493)
Method in brief: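 mRNA induction or loss of CYP3A5 assessed in HepaRG after 48 h dosing, 100 uM top concentration, duplicate wells; TaqMan qRT-PCR with ACTB, GAPDH, POLR2A normalization; 0.5% DMSO as negative control.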

[7] = read-out: Fatty Acid-Binding Protein 1 (FABP1), FABP1 (gene 2168); test: LTEA_HepaRG_FABP1: Life Technologies and Expression Analysis (LTEA) Assay for Fatty Acid-Binding Protein 1 (FABP1) using HepaRG (AID 2283494)
Method in brief: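 Differentiated human HepaRG cells exposed 48 h in serum-free induction medium to eight half-log concentrations up to 100 uM (0.5% DMSO), duplicate. FABP1 mRNA by qRT-PCR, normalised to ACTB, GAPDH, POLR2A; bidirectional fitting against DMSO.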

[8] = read-out: Cytochrome P450 4A22 (Homo sapiens) (UniProt Q5TCH4); test: LTEA_HepaRG_CYP4A22: Life Technologies and Expression Analysis (LTEA) Assay for Cytochrome P450 4A22 (CYP4A22) using HepaRG (AID 2283495)
Method in brief: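 qRT-PCR of CYP4A22 mRNA (Fluidigm TaqMan, normalized to three housekeeping genes) after 48 h chemical exposure of HepaRG cells; 8-point half-log series, top 100 uM, 0.5% DMSO vehicle. Bidirectional curve fitting vs DMSO baseline.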

[9] = read-out: Cytochrome P450 7A1 (Homo sapiens) (UniProt P22680); test: LTEA_HepaRG_CYP7A1: Life Technologies and Expression Analysis (LTEA) Assay for Cytochrome P450 7A1 (CYP7A1) using HepaRG (AID 2283496)
Method in brief: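 Gene expression endpoint in human HepaRG liver cells treated for 48 h with test chemicals (up to 100 uM, 0.5% DMSO). Values come from bidirectional concentration-response fitting versus DMSO.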

[10] = read-out: Glutathione S-Transferase (GSTA2), GSTA2 (gene 2939); test: LTEA_HepaRG_GSTA2: Life Technologies and Expression Analysis (LTEA) Assay for Glutathione S-Transferase (GSTA2) using HepaRG (AID 2283497)
Method in brief: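 Differentiated human HepaRG cells were exposed in duplicate for 48 h in serum-free induction medium, 8 points from 100 uM top in half-log steps, 0.5% DMSO. GSTA2 mRNA was measured by TaqMan qRT-PCR, normalized to ACTB, GAPDH and POLR2A; bidirectional fit versus DMSO.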

[11] = read-out: Glutamate-cysteine ligase catalytic (GCLC), GCLC (gene 2729); test: LTEA_HepaRG_GCLC: Life Technologies and Expression Analysis (LTEA) Assay for Glutamate-cysteine ligase catalytic (GCLC) using HepaRG (AID 2283498)
Method in brief: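 Differentiated HepaRG cells exposed 48 h in serum-free induction medium, eight-point half-log series topping at 100 uM in 0.5% DMSO, duplicates. GCLC mRNA by qRT-PCR normalized to ACTB, GAPDH and POLR2A, fitted bidirectionally versus DMSO.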

[12] = read-out: growth arrest and DNA damage 45 (GADD45G), GADD45G (gene 10912); test: LTEA_HepaRG_GADD45G: Life Technologies and Expression Analysis (LTEA) Assay for growth arrest and DNA damage 45 (GADD45G) using HepaRG (AID 2283499)
Method in brief: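 Differentiated human HepaRG cells in serum-free induction medium were exposed for 48 h to 8 half-log concentrations up to 100 uM in 0.5% DMSO, in duplicate. GADD45G mRNA was measured by TaqMan qRT-PCR, normalised to ACTB, GAPDH and POLR2A, and fitted bidirectionally against DMSO.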

[13] = read-out: Glutamate-cysteine ligase regulatory (GCLM), GCLM (gene 2730); test: LTEA_HepaRG_GCLM: Life Technologies and Expression Analysis (LTEA) Assay for Glutamate-cysteine ligase regulatory (GCLM) using HepaRG (AID 2283500)
Method in brief: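 Human liver HepaRG cultures receive test chemicals for 48 hours at up to 100 uM in 0.5% DMSO. GCLM expression is measured by qRT-PCR and analysed for increases or decreases against vehicle.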

[14] = read-out: Heat shock 70 kDa protein 1 (HSPA1A), gene 3303; test: LTEA_HepaRG_HSPA1A: Life Technologies and Expression Analysis (LTEA) Assay for Heat shock 70 kDa protein 1 (HSPA1A) using HepaRG (AID 2283502)
Method in brief: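 HSPA1A induction in human HepaRG liver cells is measured after 48 h of chemical treatment (100 uM maximum, 0.5% DMSO vehicle). Expression comes from qRT-PCR normalized to endogenous controls.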

[15] = read-out: Hypoxia-inducible factor 1-alpha (Homo sapiens) (UniProt Q16665); test: LTEA_HepaRG_HIF1A: Life Technologies and Expression Analysis (LTEA) Assay for Hypoxia-inducible factor 1 (HIF1A) Trancription factor using HepaRG (AID 2283503)
Method in brief: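 HepaRG, 48 h exposure, 8-pt half-log series from 100 uM, 0.5% DMSO vehicle, duplicates. Readout: HIF1A transcript by qRT-PCR (Fluidigm array), housekeeping-normalised. Bidirectional curve fit vs DMSO baseline.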

[16] = read-out: 3-Hydroxy-3-Methylglutaryl-CoA Synthase 2 (HMGCS2), HMGCS2 (gene 3158); test: LTEA_HepaRG_HMGCS2: Life Technologies and Expression Analysis (LTEA) Assay for 3-Hydroxy-3-Methylglutaryl-CoA Synthase 2 (HMGCS2) using HepaRG (AID 2283504)
Method in brief: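 Differentiated human HepaRG cells were exposed in duplicate for 48 h in serum-free induction medium to eight concentrations (top 100 uM, half-log steps, 0.5% DMSO). HMGCS2 mRNA was quantified by TaqMan qRT-PCR, normalised to ACTB, GAPDH and POLR2A, then fitted bidirectionally against DMSO.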

HGF (gene 3082) = test: LTEA_HepaRG_HGF: Life Technologies and Expression Analysis (LTEA) Assay for Hepatocyte Growth Facto (HGF) using HepaRG (AID 2283505)
Method in brief: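 Differentiated human HepaRG cells in serum-free induction medium were exposed in duplicate for 48 h to eight concentrations (top 100 uM, half-log steps, 0.5% DMSO). HGF mRNA was quantified by qRT-PCR, normalized to ACTB, GAPDH and POLR2A.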

[17] = read-out: Insulin Like Growth Factor 1 (IGF1), IGF1 (gene 3479); test: LTEA_HepaRG_IGF1: Life Technologies and Expression Analysis (LTEA) Assay for Insulin Like Growth Factor 1 (IGF1) using HepaRG (AID 2283506)
Method in brief: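 Using human HepaRG liver cells, IGF1 transcript induction or suppression is measured 48 h after dosing across eight concentrations capped at 100 uM. Values derive from bidirectional concentration-response fitting with DMSO as baseline.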

[18] = read-out: Glutathione S-transferase M3 (GSTM3), GSTM3 (gene 2947); test: LTEA_HepaRG_GSTM3: Life Technologies and Expression Analysis (LTEA) Assay for Glutathione S-transferase M3 (GSTM3) using HepaRG (AID 2283501)
Method in brief: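 Differentiated HepaRG cells in serum-free induction medium were exposed in duplicate for 48 h to 8 half-log concentrations up to 100 uM in 0.5% DMSO. GSTM3 mRNA was measured by TaqMan qRT-PCR, normalized to ACTB/GAPDH/POLR2A, and fitted bidirectionally versus DMSO.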

Measured: AC50

Sequence of Cytochrome P450 3A7 (Homo sapiens) (P24462 whole entry, looked up): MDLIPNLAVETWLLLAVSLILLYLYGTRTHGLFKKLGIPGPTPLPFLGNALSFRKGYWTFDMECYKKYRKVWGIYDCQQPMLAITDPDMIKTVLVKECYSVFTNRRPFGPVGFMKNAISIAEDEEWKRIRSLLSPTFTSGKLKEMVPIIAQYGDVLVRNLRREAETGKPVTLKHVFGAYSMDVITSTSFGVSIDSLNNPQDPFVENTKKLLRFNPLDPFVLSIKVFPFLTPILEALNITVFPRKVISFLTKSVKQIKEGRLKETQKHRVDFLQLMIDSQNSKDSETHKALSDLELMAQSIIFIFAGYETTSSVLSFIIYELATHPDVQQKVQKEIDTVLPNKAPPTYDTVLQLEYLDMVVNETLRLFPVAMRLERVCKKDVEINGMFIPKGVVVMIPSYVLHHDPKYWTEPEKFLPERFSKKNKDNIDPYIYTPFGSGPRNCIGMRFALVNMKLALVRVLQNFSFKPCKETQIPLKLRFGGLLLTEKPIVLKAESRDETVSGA
Sequence of Cytochrome P450 3A4 (Homo sapiens) (P08684 whole entry, looked up): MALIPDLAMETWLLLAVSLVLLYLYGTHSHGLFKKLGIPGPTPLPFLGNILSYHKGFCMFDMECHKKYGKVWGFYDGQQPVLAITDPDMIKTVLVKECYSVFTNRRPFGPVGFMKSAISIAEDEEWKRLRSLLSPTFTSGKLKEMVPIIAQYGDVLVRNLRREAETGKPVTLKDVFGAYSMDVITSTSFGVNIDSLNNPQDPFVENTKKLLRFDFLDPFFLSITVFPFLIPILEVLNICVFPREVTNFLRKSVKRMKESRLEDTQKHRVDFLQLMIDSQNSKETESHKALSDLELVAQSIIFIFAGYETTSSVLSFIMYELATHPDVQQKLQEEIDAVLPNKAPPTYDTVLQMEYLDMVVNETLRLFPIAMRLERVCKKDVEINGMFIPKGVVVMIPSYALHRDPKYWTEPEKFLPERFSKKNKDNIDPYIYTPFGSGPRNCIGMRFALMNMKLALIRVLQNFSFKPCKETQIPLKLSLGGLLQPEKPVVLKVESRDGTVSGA
Sequence of Hypoxia-inducible factor 1-alpha (Homo sapiens) (Q16665 whole entry, looked up): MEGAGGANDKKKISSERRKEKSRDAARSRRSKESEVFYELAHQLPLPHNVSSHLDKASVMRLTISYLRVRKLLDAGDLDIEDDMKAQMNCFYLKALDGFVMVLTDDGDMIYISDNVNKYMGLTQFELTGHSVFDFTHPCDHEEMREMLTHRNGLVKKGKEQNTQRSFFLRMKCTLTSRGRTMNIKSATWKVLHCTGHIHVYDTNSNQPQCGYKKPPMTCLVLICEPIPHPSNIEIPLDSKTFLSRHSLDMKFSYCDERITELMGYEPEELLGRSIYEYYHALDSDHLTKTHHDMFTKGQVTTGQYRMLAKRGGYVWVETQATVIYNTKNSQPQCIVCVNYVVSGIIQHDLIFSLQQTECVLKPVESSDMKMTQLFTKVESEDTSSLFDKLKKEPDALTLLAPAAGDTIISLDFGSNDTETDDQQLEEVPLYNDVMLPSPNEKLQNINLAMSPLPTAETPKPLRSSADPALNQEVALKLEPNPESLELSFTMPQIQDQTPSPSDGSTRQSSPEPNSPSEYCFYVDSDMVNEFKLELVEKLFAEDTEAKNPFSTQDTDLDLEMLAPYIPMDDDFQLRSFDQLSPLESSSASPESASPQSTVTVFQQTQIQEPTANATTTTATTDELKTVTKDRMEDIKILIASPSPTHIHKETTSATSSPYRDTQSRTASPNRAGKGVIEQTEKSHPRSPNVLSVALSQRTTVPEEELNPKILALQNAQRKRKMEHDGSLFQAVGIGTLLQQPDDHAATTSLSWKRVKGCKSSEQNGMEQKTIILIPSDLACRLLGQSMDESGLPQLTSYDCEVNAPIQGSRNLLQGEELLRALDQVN

CC1(C(=O)Nc2ccc(O)c(Cl)c2Cl)CCCCC1
active: [1] 21.4 µM
not listed: [18]
inactive: all other assays above

CNC(=O)ON=C(SC)C(=O)N(C)C
not listed: [18]
inactive: all other assays above

CCCOc1nn(C(=O)NS(=O)(=O)c2ccccc2C(=O)OC)c(=O)n1C
not listed: [9]
inactive: all other assays above
